We go through nine molecules from PubChem BioAssay (NCI).

Common to all, as to assay: NCI-60 one-dose screen, 48 h (100 = growth as untreated, 0 = no growth, -100 = all killed)
What all share (details): 10 µM unless noted

For assay [1], the system named is NCI-H23 lung.
For assay [2], the system named is NCI-H226 lung.
Assay [3] concerns NCI-H322M lung.
The subject of assay [4] is HOP-62 NSCLC.
For assay [5], the system named is NCI-H460 lung.
The subject of assay [6] is HOP-92 NSCLC.
Assay [7] has as its system NCI-H522 lung.
Assay [8] deals with A549/ATCC NSCLC.
For assay [9], the system named is 786-0 renal.
Assay [10] deals with DU-145 prostate.
Assay [11] deals with K-562 leukemia.
The subject of assay [12] is MALME-3M melanoma.
Assay [13] deals with MDA-MB-231 breast.
Assay [14] relates to RXF 393 renal.
Assay [15] deals with SF-268 CNS.
In assay [16] the test system is SF-539 CNS.
Assay [17] relates to UACC-257 melanoma.
Assay [18] has as its system M14 melanoma.
The test system of assay [19] is SF-295 CNS.

Compounds without any hit were thinned out: in the full panel of roughly 83,000, 20% have a hit.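 The test compound was applied at a single concentration to cells in 96-well plates for 48 hours, and percent growth was recorded.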 Values without a mark were called inactive. Active and inactive are the calls of the source. The calls were made as follows: active = growth percent below 10; inactive = the rest.

As to `CC12CC(C#N)CCC1O2` (stereo unspecified), the growth in [1] was 109%; in assay [2] it was 115%; in [3], 127%; in [4] it was 108%; in assay [5] it was 103%; in assay [6], 93%. Further, the growth in [7] was 109%; in assay [8], 100%; in assay [9], 102%; in [10], 127%; in assay [11], 101%; in assay [12] it was 128%. For the same molecule, the growth in assay [13] was 104%; in [14], 119%; in assay [15], 110%; in assay [16] it was 96.6%; in assay [17] it was 98.3%; in assay [18], 107%.

As to `Nc1nc(N)c(-c2ccc(Cl)cc2)c(/C=C/c2ccc([N+](=O)[O-])cc2)n1`, the growth in assay [1] is 90.8%; in [2], 91.4%; in assay [3] it was 46.8%; in assay [4], 100%; in assay [5] it was 11.4%; in assay [6], 76.1%. For the same molecule, the growth in assay [7] was 97.4%; in assay [8], 47.9%; in [9], 99.3%; in assay [10] it was 87.2%; in assay [11], 19.4%; in assay [13], 95.4%. In addition, the growth in assay [14] is 74.7%; in [15] it was 79.3%; in [19] it was 51.5%; in [16] it was 93.5%; in [17], 66.3%; in assay [18], 63.6%.

For the molecule `O=C(CC1Sc2ccccc2NC1=O)NNc1ccc(F)cc1` (stereo unspecified), the growth is 95.3% in assay [1]; 84.4% in assay [2]; 86.8% in [3]; 57.1% in assay [4]; 93.1% in assay [5]; 71.4% in assay [6]. Moreover, the growth in [7] is 71.1%; in [8], 92.5%; in [9], 78.1%; in assay [10], 98%; in assay [11], 13.6%; in assay [12], 112%. Further, the growth was 84.9% in [13]; 72.1% in [15]; 31% in [19]; 94.8% in assay [16]; 92.4% in assay [17]; 31.3% in [18].

As for `CCOC(=O)c1cnn2c(-c3ccc(Cl)cc3)nc(NCc3ccccc3)nc12`, the growth in assay [1] is 58.4%; in assay [2] it was 89.3%; in assay [3], 99.2%; in assay [4] it was 93.5%; in [5], 78.1%; in [6], 64.2%. Moreover, the growth in assay [7] was 81.5%; in assay [8] it was 84.9%; in assay [9], 6.24% (active); in assay [10] it was 44.6%; in assay [12], 64.6%; in assay [13], 77.5%. The growth was 40.7% in assay [14]; 28.8% in assay [15]; 58.9% in assay [19]; 10.7% in assay [16]; 96.2% in assay [17]; 86.8% in assay [18].

For the molecule `O=C(O)CC1Sc2ccccc2NC1=O` (stereo unspecified), the growth in assay [1] was 89.1%; in assay [2] it was 95.2%; in assay [3], 104%; in [4], 96.3%; in assay [5] it was 195%; in [6], 73.1%. Besides, the growth in assay [7] was 81%; in assay [8] it was 106%; in assay [9], 108%; in assay [10], 116%; in assay [11], 70.4%; in assay [12], 106%. The growth in assay [13] is 108%; in [15], 100%; in [19] it was 104%; in [16], 145%; in [17], 98.5%; in [18], 89.5%.

Regarding `COC(=O)[C@]12CC[C@@H](C)[C@H](C)[C@@H]1C1=CC[C@@H]3[C@@]4(C)C(C=O)=C[C@@](C)(CO)C4=CC[C@@]3(C)[C@]1(C)CC2`, the growth was 31.7% in [1]; 58.5% in assay [2]; 61.3% in assay [3]; 83.8% in [4]; 17.5% in [5]; 38% in assay [6]. The growth is 28.1% in assay [7]; 29.1% in assay [8]; 45.2% in assay [9]; 39.9% in assay [10]; 16.4% in assay [11]; 60.1% in [12]. For the same molecule, the growth in assay [13] was 53.2%; in assay [15] it was 48.3%; in [19], 24.9%; in assay [16], 29.8%; in assay [18], 28.5%.

For `C=C(C=O)[C@@H]1CC=C(C=O)CC1`, the growth is -4.9% (active) in [1]; 71.2% in [2]; -24.7% (active) in assay [3]; -19.7% (active) in assay [4]; -16.6% (active) in assay [5]; -39.9% (active) in assay [6]. Further, the growth in assay [7] is 5.01% (active); in [8], 15.6%; in [9], -19.3% (active); in [10] it was -74.6% (active); in [11], -23.2% (active); in assay [12], -31.1% (active). Moreover, the growth in assay [13] was -25.9% (active); in [15], -16.7% (active); in assay [19], -15.7% (active); in assay [16], -60.4% (active); in [17], -9.83% (active); in assay [18], 14.8%.

Take `CSc1nc(N)c(CNC(C)c2ccccc2)c(=O)n1C` (stereo unspecified): the growth in assay [1] was 97.4%; in assay [2], 91.4%; in [3] it was 169%; in [4] it was 95%; in assay [5] it was 105%; in assay [6], 89%. Also, the growth in [7] was 94.3%; in assay [8] it was 97.7%; in assay [9] it was 90.2%; in assay [10], 118%; in [11] it was 96.2%; in assay [13], 114%. The growth in [14] is 98.9%; in [15], 106%; in [19], 117%; in [16], 94.9%; in assay [17] it was 90.2%; in assay [18], 97.5%.

In the case of `c1ccc2[nH]c(SSc3nc4ncncc4[nH]3)nc2c1`, the growth in assay [1] is 32.1%; in assay [2] it was 57.6%; in assay [3] it was 73.5%; in [4], 21.2%; in assay [5] it was 42.7%; in [6], 27.5%. The growth in [7] was 35.6%; in [8] it was 80%; in [9] it was 16%; in assay [10], 29.5%; in [11], 17.1%; in [13], 36.1%. The growth is 64.7% in [14]; 30.1% in assay [15]; -39% (active) in [19]; 8.16% (active) in assay [16]; 42% in assay [17]; 8.49% (active) in assay [18].
